Test results: PubChem BioAssay (NCI)
The panel holds about 83,000 compounds, 20% with a hit somewhere; the sample as a whole holds those more often.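 96-well plates, one dose, 48 hours. Percent growth reported; active if below 10.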 A number with no mark means an inactive call. The source made the active and inactive calls.

Key:
Assay in all cases: NCI-60 one-dose screen, 48 h (100 = growth as untreated, 0 = no growth, -100 = all killed)
Details in all cases: 10 µM unless noted
SR leukemia = test system: SR leukemia
RPMI-8226 leukemia = test system: RPMI-8226 leukemia
OVCAR-8 ovarian = test system: OVCAR-8 ovarian
OVCAR-5 ovarian = test system: OVCAR-5 ovarian
OVCAR-4 ovarian = test system: OVCAR-4 ovarian
SK-OV-3 ovarian = test system: SK-OV-3 ovarian
IGROV1 ovarian = test system: IGROV1 ovarian
OVCAR-3 ovarian = test system: OVCAR-3 ovarian
HS 578T breast = test system: HS 578T breast
NCI/ADR-RES ovarian = test system: NCI/ADR-RES ovarian

| SMILES | growth (SR leukemia) | growth (RPMI-8226 leukemia) | growth (OVCAR-8 ovarian) | growth (OVCAR-5 ovarian) | growth (OVCAR-4 ovarian) | growth (SK-OV-3 ovarian) | growth (IGROV1 ovarian) | growth (OVCAR-3 ovarian) | growth (HS 578T breast) | growth (NCI/ADR-RES ovarian) |
| --- | --- | --- | --- | --- | --- | --- | --- | --- | --- | --- |
| COC(=O)c1c2c(c(C)[n+]([O-])c1C)C(=O)C(NCc1ccccc1)=CC2=O | 61.4% | 37.3% | 5.27% (active) | 39.5% | -78.7% (active) | 88.8% | 8.63% (active) | 0.759% (active) | 68.8% | 2.6% (active) |
| COC1C(O)CC(OC2CC(OC3CC(O[C@@H]4C(=O)c5c(cc6cc(OC7CC(OC8CC(O)C(O)C(C)O8)C(O)C(C)O7)c(C)c(O)c6c5O)CC4[C@H](OC)C(=O)O)OC(C)C3O)OC(C)C2O)OC1C (stereo not given in full) | 18% | 19% | 15.6% | 29.3% | 44.8% | 35.1% | 23.7% | 18% | 23.5% | 63% |
| N#Cc1c(-c2ccccc2)nc2c(c(-c3ccc(Cl)cc3)nn2-c2ccccc2)c1-c1ccc([N+](=O)[O-])cc1 | 63.4% | 101% | 98.5% | 99.9% | 109% | 102% | 103% | 126% | 104% | 101% |
| COC(=O)/C=C1/SC(=NCc2ccccc2)N(CCc2c[nH]c3ccccc23)C1=O | 29.8% | 52.4% | 67.6% | 110% | 78.1% | 111% | 92.1% | 79.1% | 79.7% | 80.6% |
| CCOC(=O)c1cnn(CC(C)O)c1NC(=O)NCc1ccccc1C(F)(F)F (stereo not given) | 82.3% | 116% | 97.6% | 102% | 98.6% | 101% | 95.5% | 108% | 110% | 100% |
| O=C(O)CC(C(=O)O)/C(=C\c1ccccc1)c1ccccc1 (stereo not given) | 105% | 102% | 100% | 104% | 107% | 97.4% | 120% | 113% | 105% | 110% |
| CCN(CCNc1ccc(C)c2sc3cc(Cl)ccc3c(=O)c12)CC(C)(C)O | 49.6% | 49.4% | 85.5% | 70.2% | 72.8% | 45.1% | 50.7% | 91.7% | 79.3% | 74.6% |
| COC1/C=C/OC2(C)Oc3c(C)c(O)c4c(O)c(c(/C=N/N(c5ccccc5)c5ccccc5)c(O)c4c3C2=O)NC(=O)C(C)=C/C=C/C(C)C(O)C(C)C(O)C(C)C(OC(C)=O)C1C (stereo not given) | 30.9% | 22.6% | 63.3% | 124% | 69.5% | 84.8% | 100% | 59.1% | 62.2% | 91.9% |
| CC[C@@H](C(=O)[C@@H](C)[C@@H](O)[C@H](C)[C@@H]1O[C@@H]([C@@H](CC)C(=O)ONC(=O)c2ccccc2O)CC[C@@H]1C)C1O[C@]2(C=CC(=O)[C@]3(CC[C@@](C)([C@H]4CC[C@](O)(CC)[C@H](C)O4)O3)O2)[C@H](C)C[C@@H]1C (stereo not given in full) | 1.64% (active) | 24.6% | 54.9% | 47% | 53.3% | 120% | 58.8% | 5.93% (active) | 43.9% | 48.7% |
| C=C(C)[C@@H]1CC[C@]2(C(=O)N3CCNCC3)CC[C@]3(C)[C@H](CC[C@@H]4[C@@](C)(CCC(=O)N5CCNCC5)[C@H](C(=C)C)CC[C@]43C)[C@@H]12 | -15.2% (active) | 12.1% | 47.8% | 104% | 81.9% | 101% | 101% | 70.7% | 92.4% | 95.6% |
| CCOC(=O)CNC1=C(Cl)C(=O)N(Cc2ccc(Cl)cc2)C1=O | 105% | 96.6% | 100% | 96.2% | 101% | 99.6% | 97.9% | 105% | 101% | 104% |
| C/C=C1/CN(CCCCC)CC[C@H]1C(=O)c1cc2ccccc2[nH]1 | 98.4% | 94.9% | 91.7% | 96.3% | 86.6% | 83.3% | 98.5% | 94% | 97.3% | 93.6% |
| CN(C)CCCn1c2c(c3cnccc3c1=O)C(=O)c1ccccc1-2 | -8.62% (active) | -13.6% (active) | -11.3% (active) | 0.0676% (active) | -9.31% (active) | 21.5% | 3.55% (active) | -11.8% (active) | 20.3% | -17.7% (active) |
| O=C1OCC2=C1C(c1ccccc1)c1cc3c(cc1N2CCO)OCCO3 (stereo not given) | 19.7% | 27.9% | 32.5% | 37.5% | 31.1% | 22.4% | 17.8% | -56.3% (active) | -9.64% (active) | -26.8% (active) |
| COc1ccc(/C=N/Nc2c3ccccc3nc3ccccc23)cc1 | 95.6% | 83.8% | 97% | 111% | 81.7% | 90.8% | 88.2% | 91.7% | 93.1% | 102% |
| O=C(NCCN1CCOCC1)OCc1ccc2c(Cl)cc(Cl)c(O)c2n1 | 68.4% | 56.2% | 49.2% | 106% | 49.4% | 91.8% | 57.8% | 62.1% | 83.1% | 5.25% (active) |
| CS(=O)(=O)Nc1cc(-c2ccc3ncnc(Nc4ccc(F)c(Cl)c4)c3c2)ccc1Cl | 35.1% | 37.4% | 52% | 53.9% | 52.5% | 17.7% | -3.25% (active) | 36.3% | 18.9% | 41.6% |
| COc1cc(OC)c2c(=O)c3c(CC=C(C)C)cc(OC)c(O)c3oc2c1 | 53.2% | 81.7% | 88.6% | 96.2% | 98.5% | 96.6% | 91.7% | 92.8% | 88.7% | 78.8% |
| CNCCCNc1nc2ccccc2c2c(=O)c3cc(Cl)ccc3sc12 | -39.9% (active) | -25.3% (active) | 24.5% | 47.1% | 63.6% | 84.4% | 33.2% | 9.78% (active) | 59.9% | 44.3% |
| COC12C=C/C(=C(/C(=O)OCCSc3ccnn3C)C(=O)CCCCCCCCC3(OC)C=C/C(=C(/C(=O)OCCSc4ccnn4C)C(=O)CCCCCCCC1)O3)O2 | -7.77% (active) | -8.92% (active) | 17.3% | 37% | 20.4% | 75.1% | -3.71% (active) | 5.79% (active) | 39.4% | 25.2% |
| CC(C)(Sc1cc(C(C)(C)C)c(O)c(C(C)(C)C)c1)Sc1cc(C(C)(C)C)c(OC(=O)CCC(=O)O)c(C(C)(C)C)c1 | 78.6% | 30.3% | 41.3% | 87% | 67% | 80.3% | 55.9% | 46.8% | 67.4% | 61.5% |
| Cc1cc(O)cc(-c2nn(C)cc2-c2cc(N3CCOCC3)nc(-c3cccnc3)n2)c1 | 15% | 38.2% | 47.1% | 84.6% | 73.1% | 38.5% | 45% | 8.62% (active) | 20.5% | 45.9% |
| CN1C(=O)/C(=C/c2ccc(C(=O)Nc3ncc(Cc4cc(Cl)ccc4Cl)s3)cc2)SC1=S | 63.9% | 57% | 80.8% | 70.7% | 57% | 71.1% | 56.9% | 80.1% | 80.9% | 70.2% |
| c1ccc(-c2c(-c3ccccc3)[n+](Cc3ccc4ccccc4c3)cn2Cc2ccc3ccccc3c2)cc1 | -74.5% (active) | -54.9% (active) | -87.4% (active) | -29.1% (active) | -81.5% (active) | -97.9% (active) | -73.8% (active) | -91.1% (active) | -27.8% (active) | 70.5% |
| CC[C@H](Nc1nc(N)nc(C)c1C#N)c1nc2cccc(CN(C)c3ncc(C(=O)NO)cn3)c2c(=O)n1-c1ccccc1 | 14.1% | 4.89% (active) | 4.22% (active) | 3.2% (active) | 31.4% | -19.4% (active) | -36.2% (active) | 5.16% (active) | 8.03% (active) | 73.3% |
| Cn1c(C#N)ccc1-c1ccc(F)c(NC(=O)c2ccc(F)cc2)c1 | 29.4% | 70.1% | 95.4% | 85.4% | 85% | 80% | 74.2% | 77% | 71.5% | 76.9% |
